From PubChem BioAssay (Tox21) come the findings set out here.

Assay [1] is described as follows: qHTS assay to identify small molecule agonists of the estrogen receptor alpha (ER-alpha) signaling pathway in the presence of an antagonist - cell viability counter screen (AID 1259386).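 Further: cells exposed to compounds for 22 h at 37 °C before the viability read; nearly all actives have a fitted effect of over 30% in size.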 Further: potency means the concentration at half of the fitted maximal effect. The gist of the method: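 Viability counter screen using VM7Luc4E2 (full-length ER-alpha, four ERE-luciferase). The cells were treated with compounds alongside ICI-182,780 10.0nM for 22hr, and live-cell protease fluorescence was quantified with CellTiter-Fluor.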
(In qHTS, concentration-response curves come from the screen itself.)

Assay [2] has as its target Progesterone receptor (Homo sapiens) (UniProt P06401). Briefly: qHTS assay to identify small molecule agonists of the progesterone receptor (PR) signaling pathway (AID 1346784; calls by dose curve; further: nearly all actives have a fitted effect of over 30% in size). The gist of the method:
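Compounds were tested for PR agonism in HEK 293T cells bearing a beta-lactamase gene under UAS control. Treatment lasted 16 hr at 37C; signal came from fluorescence of a FRET substrate.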

Assay [3] in a line: qHTS assay to identify small molecule antagonists of the progesterone receptor (PR) signaling pathway - cell viability counter screen (AID 1346798). Further: nearly all actives have a fitted effect of over 50% in size. Further: potency means the concentration at half of the fitted maximal effect. The gist of the method:
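Following a 4 hr attachment, PR-UAS-bla HEK293T cells in charcoal-stripped FBS medium were exposed to compounds with R5020 for 16 hr; CellTiter-Glo was added and luminescence read after 30 min at room temperature.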

The nature of assay [4]: qHTS assay to identify small molecule agonists of the progesterone receptor (PR) signaling pathway - cell viability counter screen (AID 1346799; calls by dose curve; further: nearly all actives have a fitted effect of over 45% in size; further: potency means the concentration at half of the fitted maximal effect). Summed up:
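Here, 3,000 PR-UAS-bla HEK293T cells per well were treated with compounds for 16 hr after a 6 hr preincubation at 37C and 5% CO2; cell viability is the CellTiter-Glo luminescence signal.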

The nature of assay [5]: qHTS assay to identify small molecule antagonists of the TGF-beta/Smad signaling pathway - cell viability counter screen (AID 1346824). Further: nearly all actives have a fitted effect of over 50% in size. Further: potency means the concentration at half of the fitted maximal effect. Summed up:
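SBE-bla HEK 293T cells, incubated overnight, then compound plus 0.25 ng/mL TGF-beta1 (stock added) for 5 hr at 37 C. Viability was read in the same wells by CellTiter-Glo luminescence after 30 min at room temperature.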

Assay [6] is described as follows: qHTS assay to identify small molecule agonists of the TGF-beta/Smad signaling pathway - cell viability counter screen (AID 1346829). Further: nearly all actives have a fitted effect of over 45% in size. Further: potency means the concentration at half of the fitted maximal effect. Summed up: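 SBE-bla HEK 293T cells plated overnight, compound exposure 5 hr at 37 C. Viability read in the same wells by CellTiter-Glo luminescence after 30 min at room temperature, following the beta-lactamase read.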
Assay [7] can be described thus: qHTS assay to identify small molecule agonists of the TGF-beta/Smad signaling pathway (AID 1346859; active means well fitted activation curve with a large enough effect in the signal ratio in the repeat runs, not every such curve was filed as active; the % refers to the signal ratio; further: series mostly up to about 77 µM). Summed up:
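Each well held 4,000 SBE-bla HEK 293T cells incubated overnight before compound addition; 5 hr later the cleavable FRET substrate went on for 2 hr at room temperature, and fluorescence was read at two emissions.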

Assay [8] concerns the target Thyrotropin-releasing hormone receptor (Homo sapiens) (UniProt P34981). Nature of the assay: qHTS assay to identify small molecule antagonists of the thyrotropin-releasing hormone receptor (TRHR) signaling pathway (AID 1346877; active means well fitted inhibition curve with a large enough effect in the repeat runs, not every such curve was filed as active; further: potency means the concentration at half of the fitted maximal effect). The gist of the method: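 Following an 18 h incubation at 37 °C and a 2 h calcium dye load, TRHR-HEK293 cells were exposed to compound (5 min, room temperature) and challenged with TRH, 1 nM final.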

The target is the same in assay [9]. Nature of the assay: qHTS assay to identify small molecule agonists of the thyrotropin-releasing hormone receptor (TRHR) signaling pathway (AID 1346891; calls by dose curve; further: series mostly up to about 58 µM). The gist of the method: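 Screening of agonists relied on calcium signalling in HEK293 cells expressing human TRHR: dye loading 2 h at 37 °C preceded compound addition and a 3-min fluorescence time course.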

Assay [10] can be described thus: Human pregnane X receptor (PXR) small molecule agonists, qHTS cell viability counter screen (AID 1346977). Further: nearly all actives have a fitted effect of over 50% in size. Further: potency means the concentration at half of the fitted maximal effect. The gist of the method:
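Tox21 qHTS format; PXR-Luc HepG2, 2,000/well, charcoal-stripped FBS 5%. Cpd exposure 24hr. Read: CellTiter-Fluor fluorescence, multiplexed with luciferase.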

Assay [11] in a line: Caspase-3/7 induction in HepG2 cells by small molecules, qHTS assay (AID 1346978). Further: nearly all actives have a fitted effect of over 15% in size. Summed up:
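Wild-type HepG2 cells, 2,000/well, settled 5 hr at 37 C and 5% CO2, then compound-treated for 17 hr; caspase-3/7 activity read by luminescent Caspase-Glo 3/7 after 30 min at room temperature.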

Assay [12] can be described thus: Caspase-3/7 induction in CHO-K1 cells by small molecules, qHTS cell viability counter screen (AID 1346979). Further: nearly all actives have a fitted effect of over 35% in size. Further: potency means the concentration at half of the fitted maximal effect. The gist of the method:
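CellTiter-Fluor viability check, qHTS format: wild-type CHO-K1, 16hr compound treatment, 1hr reagent incubation, fluorescence read.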

Assay [13] in a line: Caspase-3/7 induction in CHO-K1 cells by small molecules, qHTS assay (AID 1346980). Further: nearly all actives have a fitted effect of over 15% in size. Summed up:
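Wild-type CHO-K1 cells exposed to compounds for 17hr at 37 C, 5% CO2. Caspase-3/7 activity then measured by Caspase-Glo 3/7 luminescence after 30min at room temperature.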

The nature of assay [14]: Caspase-3/7 induction in HepG2 cells by small molecules, qHTS cell viability counter screen (AID 1346981). Further: nearly all actives have a fitted effect of over 30% in size. Further: potency means the concentration at half of the fitted maximal effect. The gist of the method: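 Viability determined by CellTiter-Fluor fluorescence in HepG2 wells also used for the luminescent Caspase-Glo 3/7 read. Compounds were present for 16 hr at 37 C, 5% CO2 before reagent addition.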
Assay [15] concerns the target Nuclear receptor subfamily 1 group I member 2 (Homo sapiens) (UniProt O75469). Nature of the assay: Human pregnane X receptor (PXR) small molecule agonists, qHTS assay (AID 1346982). Further: nearly all actives have a fitted effect of over 35% in size. Further: potency means the concentration at half of the fitted maximal effect. The gist of the method: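 Compound-induced hPXR transactivation of a CYP3A4 luciferase reporter was scored in HepG2 PXR-Luc cells over 24 hr at 37 C, 5% CO2, by luminescence.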
Assay [16] deals with Cytochrome P450 2D6 (Homo sapiens) (UniProt P10635). Nature of the assay: Cytochrome P450 Family 2 Subfamily D Member 6 (CYP2D6) small molecule antagonists: luciferase reporter qHTS assay (AID 1671196). Further: nearly all actives have a fitted effect of over 50% in size. Further: potency means the concentration at half of the fitted maximal effect. The gist of the method: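 Each well received CYP2D6 with its proluciferin substrate and chemical, sat 10 min, then got NADPH regeneration solution for 1 h at room temperature. Luminescence in RLU served as the activity measure.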
Sequence of Cytochrome P450 2D6 (Homo sapiens) (P10635 whole entry, looked up): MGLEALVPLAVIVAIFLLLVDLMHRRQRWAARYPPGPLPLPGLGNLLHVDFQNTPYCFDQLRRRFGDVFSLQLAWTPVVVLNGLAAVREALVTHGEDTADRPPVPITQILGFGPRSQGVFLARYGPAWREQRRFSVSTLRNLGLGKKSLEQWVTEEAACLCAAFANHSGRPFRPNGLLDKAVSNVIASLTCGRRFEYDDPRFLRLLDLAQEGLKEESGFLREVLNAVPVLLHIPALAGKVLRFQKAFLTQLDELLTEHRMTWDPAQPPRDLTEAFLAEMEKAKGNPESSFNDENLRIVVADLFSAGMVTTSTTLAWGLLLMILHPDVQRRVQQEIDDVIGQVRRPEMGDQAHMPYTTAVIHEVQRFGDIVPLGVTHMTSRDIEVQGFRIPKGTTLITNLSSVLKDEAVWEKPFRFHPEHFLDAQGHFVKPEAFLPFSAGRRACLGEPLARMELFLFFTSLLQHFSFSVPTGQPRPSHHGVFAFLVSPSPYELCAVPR
(In general: In a reporter assay the amount or activity of a reporter protein is the signal.)

Assay [17] has as its target Nuclear receptor subfamily 1 group I member 2 (Rattus norvegicus) (UniProt Q9R1A7). Briefly: Rat pregnane X receptor (rPXR) activation by small molecules, qHTS assay (AID 1346983). Further: nearly all actives have a fitted effect of over 20% in size. Conditions: rPXR luciferase reporter cells, One-Glo luminescence, 24 h; stronger effect = higher value. Summed up:
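Cell-based rPXR activation assay: rPXR cells, 2,000 per well, rested 5hr at 37 C, then exposed to compounds in DMSO for 24 hr at 37 C. Luciferase activity read by One-Glo luminescence after 30 min at room temperature.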

The target in assay [18] is Nuclear receptor subfamily 1 group I member 2 (Homo sapiens) (UniProt O75469). Nature of the assay: CYP3A4 induction through human pregnane X receptor (PXR) by small molecules, qHTS assay (AID 1346984). Further: nearly all actives have a fitted effect of over 40% in size. Summed up:
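Readings come from a luciferase reporter: DPX-2 cells, which are HepG2 cotransfected with PXR and a CYP3A4-promoter construct, were exposed to test compounds for 24 h at 37C before One-Glo detection.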

Assay [19] has the same target. Briefly: Human pregnane X receptor (PXR) activation by small molecules, qHTS assay (AID 1346985). Further: nearly all actives have a fitted effect of over 40% in size. The gist of the method: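 DPX-2 cells (HepG2 co-transfected with a PXR response element and a CYP3A4-promoter luciferase construct) were seeded at 2,000 per well, rested 5 hr at 37C, then exposed to DMSO-dissolved compounds for 24 hr. Activation was read as luciferase luminescence.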

Values joined by “and” are separate entries in the source; they are usually repeats but may differ in a detail not shown here. Equal entries are not always repeated. Results filed as inconclusive are left out. Where a structure was tested more than once in an assay, its records may differ in their call. Active and inactive are the calls of the source. Unless noted, the call rests on the fitted dose curve; in most records, active means well fitted curve in the direction sought with a large enough effect in the repeat runs; inconclusive means weak or mixed curves; inactive means no such curve, though single readings can be large; an effect the other way counts as inactive or inconclusive.
On the % scale 0 is the no-effect control and ±100 the full control effect.

Sequence of Thyrotropin-releasing hormone receptor (Homo sapiens) (P34981 whole entry, looked up): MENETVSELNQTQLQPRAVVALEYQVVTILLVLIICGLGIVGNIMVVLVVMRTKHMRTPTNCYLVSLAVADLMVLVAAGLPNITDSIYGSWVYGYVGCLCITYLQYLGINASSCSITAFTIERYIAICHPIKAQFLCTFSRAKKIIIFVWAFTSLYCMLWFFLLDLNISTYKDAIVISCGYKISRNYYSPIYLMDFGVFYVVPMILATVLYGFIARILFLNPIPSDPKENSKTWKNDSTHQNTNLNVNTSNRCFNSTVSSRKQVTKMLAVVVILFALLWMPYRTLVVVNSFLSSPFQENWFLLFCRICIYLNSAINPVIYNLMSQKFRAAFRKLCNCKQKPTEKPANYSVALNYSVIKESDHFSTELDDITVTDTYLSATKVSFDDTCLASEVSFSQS
Sequence of Nuclear receptor subfamily 1 group I member 2 (Homo sapiens) (O75469 whole entry, looked up): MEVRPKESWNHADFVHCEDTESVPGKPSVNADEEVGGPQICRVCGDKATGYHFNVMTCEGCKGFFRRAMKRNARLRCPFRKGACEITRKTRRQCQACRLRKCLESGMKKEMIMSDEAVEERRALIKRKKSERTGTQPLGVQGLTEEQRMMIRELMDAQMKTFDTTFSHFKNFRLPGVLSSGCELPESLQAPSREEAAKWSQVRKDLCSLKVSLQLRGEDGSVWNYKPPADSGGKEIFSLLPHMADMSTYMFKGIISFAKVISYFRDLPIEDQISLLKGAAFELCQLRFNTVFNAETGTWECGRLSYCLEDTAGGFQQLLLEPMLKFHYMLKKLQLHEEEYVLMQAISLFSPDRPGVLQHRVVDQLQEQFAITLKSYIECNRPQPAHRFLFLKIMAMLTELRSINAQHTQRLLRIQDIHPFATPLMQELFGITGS
Sequence of Progesterone receptor (Homo sapiens) (P06401 whole entry, looked up): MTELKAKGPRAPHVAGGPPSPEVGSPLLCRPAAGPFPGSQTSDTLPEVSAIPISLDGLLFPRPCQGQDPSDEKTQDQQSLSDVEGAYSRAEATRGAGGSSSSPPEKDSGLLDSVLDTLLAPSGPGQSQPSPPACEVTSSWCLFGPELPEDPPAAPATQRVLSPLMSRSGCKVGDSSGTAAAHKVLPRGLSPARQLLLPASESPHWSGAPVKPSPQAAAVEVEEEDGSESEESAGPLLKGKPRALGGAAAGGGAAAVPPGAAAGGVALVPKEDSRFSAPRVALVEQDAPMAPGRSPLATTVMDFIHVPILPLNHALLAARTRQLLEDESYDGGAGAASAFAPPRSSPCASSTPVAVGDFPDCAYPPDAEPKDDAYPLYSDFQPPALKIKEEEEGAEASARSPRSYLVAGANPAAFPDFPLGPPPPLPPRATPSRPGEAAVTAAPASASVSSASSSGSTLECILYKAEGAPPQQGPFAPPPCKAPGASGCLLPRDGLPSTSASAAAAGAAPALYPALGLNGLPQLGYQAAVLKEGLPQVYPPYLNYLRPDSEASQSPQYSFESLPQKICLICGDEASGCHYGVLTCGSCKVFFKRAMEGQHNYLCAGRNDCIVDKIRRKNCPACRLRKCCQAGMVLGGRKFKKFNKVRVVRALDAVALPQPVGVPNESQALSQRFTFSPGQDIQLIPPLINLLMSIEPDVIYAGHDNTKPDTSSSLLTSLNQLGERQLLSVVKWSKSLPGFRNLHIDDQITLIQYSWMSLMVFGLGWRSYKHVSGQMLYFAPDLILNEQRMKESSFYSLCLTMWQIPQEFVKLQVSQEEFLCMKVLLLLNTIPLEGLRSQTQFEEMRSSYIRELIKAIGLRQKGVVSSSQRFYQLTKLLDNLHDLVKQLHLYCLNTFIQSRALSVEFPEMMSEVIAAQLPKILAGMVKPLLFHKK
Sequence of Nuclear receptor subfamily 1 group I member 2 (Rattus norvegicus) (Q9R1A7 whole entry, looked up): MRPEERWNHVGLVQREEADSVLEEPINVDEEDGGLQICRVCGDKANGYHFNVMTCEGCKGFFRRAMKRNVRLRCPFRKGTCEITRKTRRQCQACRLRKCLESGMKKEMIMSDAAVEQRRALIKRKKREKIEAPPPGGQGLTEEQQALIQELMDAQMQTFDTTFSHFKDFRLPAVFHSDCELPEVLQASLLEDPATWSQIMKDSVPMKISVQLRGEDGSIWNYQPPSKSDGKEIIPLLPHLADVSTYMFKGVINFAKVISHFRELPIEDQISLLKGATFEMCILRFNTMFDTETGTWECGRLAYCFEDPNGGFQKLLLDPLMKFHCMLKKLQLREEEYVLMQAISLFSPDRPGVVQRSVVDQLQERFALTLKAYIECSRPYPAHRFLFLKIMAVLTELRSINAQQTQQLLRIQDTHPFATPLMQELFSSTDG

For `COc1cc(S(=O)(=O)O)c(C)cc1N=Nc1c(O)ccc2cc(S(=O)(=O)O)ccc12`, the Potency in assay [1] was 17.2 µM (active); in assay [10] it was 15.4 µM (active); in assay [12], 15.4 µM (active); in assay [14], 19.3 µM (active); in assay [16] it was 35.6 µM (active). For the same compound, the Potency entry in assay [2], in assay [3], in assay [4], in assay [5], in assay [6] and in [7] was “inactive” in each case. Also, the Potency entry in [8], in assay [11], in [13] and in assay [15] was “inactive” throughout. Moreover, in assay [9], the outcome was inactive.

On to `O=C1NC(=O)[C@@H]2CC=CC[C@H]12`, for which the Potency result in assay [1], in assay [2], in assay [5], in [6], in assay [7] and in [8] was “inactive” throughout. In addition, the Potency result in assay [10], in assay [11], in assay [12], in [13] and in assay [14] was “inactive” each time. For the same compound, the Potency in assay [3] was 15.4 µM (active); in assay [4], 8.63 µM (active). For the same compound, the compound was classed as inactive in [9].

Regarding `O=[N+]([O-])c1ccc(O)cc1C(F)(F)F`, the Potency in assay [1] was 27.3 µM (active); in assay [10], 48.6 µM (active); in assay [12] it was 24.3 µM (active); in assay [16], 14.2 µM (active). The Potency entry in assay [2], in assay [3], in [5], in assay [6], in [7] and in assay [8] was “inactive” each time. The Potency result in [11] is “inactive”. For the same compound, in assay [9], the result was inactive.

With `O=C(Oc1ccccc1)Oc1ccccc1`, the Potency entry in assay [1], in assay [2], in [3], in assay [4], in assay [5] and in assay [6] was “inactive” each time. In addition, the Potency result in assay [7], in assay [8], in [10], in assay [11], in assay [12] and in [13] was “inactive” throughout. Moreover, the Potency entry in assay [14] and in [16] was “inactive” in each case. Moreover, in [9], the compound was classed as inactive.

In the case of `O=c1oc2cc(O)ccc2c2oc3cc(O)ccc3c12`, the Potency result in assay [1], in [2], in assay [3], in assay [4], in assay [5] and in [6] was “inactive” in each case. Besides, the Potency entry in [8], in [10], in assay [11] and in [12] was “inactive” in each case. The call in [9] was inactive. Moreover, the Potency in assay [15] was 65.7 µM (active).

In the case of `CCCCCCCCCCCCCCCC[N+](C)(C)CC`, the Potency entry in assay [1], in assay [2], in assay [11], in assay [13], in [15] and in assay [18] was “inactive” throughout. Also, the Potency result in assay [19] is “inactive”. The Potency was 68.8 µM (active) in assay [3]; 68.8 µM (active) in assay [4]; 55.1 µM (active) and 26.8 µM (active) in assay [6]; 30.2 µM (active) and inactive in assay [8]; 54.6 µM (active) in assay [10]; 43.4 µM (active) and 29.8 µM (active) in assay [12]. In addition, the Potency was 61.3 µM (active) in assay [14]; 566 nM (active) and 871 nM (active) in assay [16]. For the same compound, the call in assay [9] was inactive. Also, in assay [17], the max activation was -22.3% (inactive).

For the compound `CCCCCCCCCCCCCC[N+](C)(C)Cc1ccccc1`, the Potency result in [1], in [2], in [7], in assay [13], in [15] and in assay [18] was “inactive” each time. The Potency result in assay [19] is “inactive”. Also, the Potency in [3] is 55.3 µM (active) and 5.96 µM (active); in assay [4] it was 27.7 µM (active) and 6.68 µM (active) and 12.6 mM (active); in assay [5], 49.7 µM (active); in assay [6], 49.7 µM (active) and 19 µM (active); in assay [10], 55.3 µM (active); in assay [12], 43.9 µM (active) and 33.5 µM (active) and 17.8 mM (active). The Potency is 69.6 µM (active) in assay [14]; 908 nM (active) and 1.1 µM (active) in assay [16]. Also, in assay [17], the max activation is -5.38% (inactive).
